Pin1 inh: blocks the human prolyl isomerase Pin1 | AID 504891 | actives 0.009% (n = 390,000) | Pin1 FP peptide displacement, HiFluor488, 10 min | Potency, µM (top dose mostly 115 µM), actives largely listed as inhibitors; active means well fitted inhibition curve with a large enough effect in the polarisation, with a control signal flat, not every such curve was filed as active; inconclusive means small, poorly fitted or top-dose-only effect, or effect the other way, or a change in a side signal; inactive means no such curve, though single readings can be large or run the other way; the % refers to the polarisation
Target sequence (Q13526 whole entry, looked up): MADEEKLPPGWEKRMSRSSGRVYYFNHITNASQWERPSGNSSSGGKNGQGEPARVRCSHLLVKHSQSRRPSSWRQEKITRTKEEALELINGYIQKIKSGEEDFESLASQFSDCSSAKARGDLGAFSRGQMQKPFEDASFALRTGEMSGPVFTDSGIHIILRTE
PI5P4K alpha inh: PI5P4K alpha (human) kinase inhibition; actives 1.2% (n = 330,000); P48426; max response, %; PI5P4Kalpha enzyme, ADP-Glo luminescence, 60 min; hits give low values; active means max response of -50% or lower; inconclusive means between -30% and -50%; inactive means -30% or higher; further: value at the top dose of about 77 µM
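qHTS, 1536-well: enzyme/substrate mix, compound by pin tool, 5 microM ATP final; RT 60 min; ADP-Glo reagents 1 (45 min) then 2 (30 min); luminescence.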
PI4K2A block: blocks human PI4K2A kinase activity | Q9BTU6 | purified PI4K2A, ADP-Glo luminescence, 1 h; hits give low values | activity change, negative = inhibition, % at 76.9 µM | actives 0.13% (n = 420,000) | AID 1346378; in the data active means activity change below about -50%; inconclusive means mostly about -30% to -49%
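In this quantitative HTS, ADP production by PI4K2A was quantified luminescently after 1 h at ambient temperature; 100 microM adenosine served as plate-quality control.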
Tb PFK block: blocks T. brucei phosphofructokinase; O15648; T. brucei PFK, ADP-Glo luminescence; Potency, µM (doses to about 57.5 µM), hits mostly inhibitors; actives 0.17% (n = 330,000); further: nearly all actives have a fitted effect of over 60% in size
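PFK 1.25 nM, F6P 0.5 mM, ATP 0.1 mM, 0.1 M TEA pH 8.0, 5 mM MgCl2, 0.01% Tween20, 0.1% BSA; 45 min RT. ADP-Glo readout. qHTS titration up to 57 uM; curves fitted, compounds curve-classed.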
PGK inhibitor: blocks T. brucei phosphoglycerate kinase | P07378 | PGK/GAPDH coupled, Kinase-Glo luminescence, 60 min | Potency, µM (top dose mostly 57.5 µM), usual class: inhibitors | actives 0.043% (n = 380,000) | AID 602233; further: nearly all actives have a fitted effect of over 60% in size
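Luminescent ATP detection (Kinase-Glo Plus) follows a 60-minute room-temperature incubation, with wells lacking PGK as controls. Buffer: 100 mM TEA (pH 7.6), 5 mM MgCl2, 0.01% Tween-20. Coupling enzyme GAPDH (100 nM final) supplies unstable 1,3-BPG in-well.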
A number is an active result; n = inactive; u = inconclusive; x = no result given. Shown is part of a subset that was picked to be rich in hits. Unless noted, the call rests on the fitted dose curve; in most records, active means well fitted curve in the direction sought with a large enough effect; inconclusive means small, poorly fitted or top-dose-only effect, or another doubt; inactive means no such curve, though single readings can be large; an effect the other way counts as inactive or inconclusive.

SMILES	Pin1 inh	PI5P4K alpha inh	PI4K2A block	Tb PFK block	PGK inhibitor
NS(=O)(=O)c1ccc(-c2ccc(C=C3C(=O)NC(=O)NC3=O)o2)cc1	n	-64	u	n	n
COC(=O)C1=C(c2ccc3ccccc3c2)C[C@@H]2CC[C@H]1N2C(=O)NC(C)C	n	n	n	n	n
O=C(Nc1ccc(Oc2ccc(Cl)cc2)c(Cl)c1)c1cc(I)cc(I)c1O	u	-55	n	n	n
COC(=O)COc1ccc(/C=C2\C(=O)NC(=S)N(c3ccc(C)cc3)C2=O)cc1OC	u	-54	n	n	n
CC1=C(O)C(=O)C=C2C1=CC=C1C2(C)CCC2(C)C3CC(C)(C(=O)O)CCC3(C)CCC12C (stereo not drawn)	u	-72	n	x	n
C=CCC1C(=O)NC(=S)NC1=O	n	-63	n	n	n
COc1ccc(N2C(=O)/C(=C/c3ccc(OC)c(OC)c3)C(=O)NC2=S)cc1	n	-54	n	n	n
C=CCC1(CC)C(=O)NC(=S)NC1=O	n	n	n	x	n
CCOc1ccccc1N1C(=O)NC(=O)/C(=C/c2ccc3c4c(cccc24)CC3)C1=O	u	-64	n	n	n
Clc1ccccc1N1CCNCC1	x	x	n	x	x
COc1ccc(O)c2c(=O)c3c(OC)cc4c(c3oc12)C1C=COC1O4 (stereo not drawn)	n	n	n	n	n
COP(=S)(OC)Oc1ccc(Sc2ccc(OP(=S)(OC)OC)cc2)cc1	u	-64	n	x	n
Cc1ccc(NC(=O)[C@@H](NC(=O)N2C[C@H]3C[C@@H](C2)c2cccc(=O)n2C3)C(C)C)cc1	n	n	n	n	n
C[N+]1([O-])[C@@H]2CC(OC(=O)[C@H](CO)c3ccccc3)C[C@H]1[C@@H]1O[C@@H]12 (stereo partly drawn)	n	-59	n	n	n
CN(C)CCc1c[nH]c2ccccc12	x	x	n	x	x
CCOC(=O)c1cc(C)sc1/N=C/C1C(=O)NC(=S)NC1=O	n	u	u	n	n
N[C@@H](Cn1ccc(=O)[nH]c1=O)C(=O)O	x	x	n	x	x
CCCNS(=O)(=O)c1ccc(OCC(=O)N2CCN(Cc3ccccc3)CC2)cc1	n	x	n	n	n
CCOc1ccc(/C=C2/C(=O)NC(=O)N(CCc3ccc(F)cc3)C2=O)cc1	n	-55	n	n	n
CC(=O)OCC1=C(C(=O)O)N2C(=O)[C@@H](N)[C@H]2SC1	x	x	n	x	x
CCS(=O)(=O)CCSP(=O)(OC)OC	n	n	n	x	n
O=C1NC(=O)C(=Cc2csc3ccccc23)C(=O)N1	n	-73	u	n	n
O=C1NC(=O)C(=Cc2ccc(-c3cc(Cl)ccc3[N+](=O)[O-])o2)C(=O)N1	n	-53	n	n	n
ClC1=C(Cl)C(Cl)=C(Cl)C1=C/C=C/c1ccccc1	u	n	n	n	n
Nc1c(C(=O)Nc2ccc(F)c(Cl)c2)sc2nc3c(cc12)N1CCC3CC1	n	x	n	x	n
SMILES	Pin1 inh	PI5P4K alpha inh	PI4K2A block	Tb PFK block	PGK inhibitor
CCOC(=O)COc1ccc(/C=C2\C(=O)NC(=S)N(c3ccc(OC)cc3)C2=O)cc1OC	n	-56	n	n	n
O=C1NC(=O)C(=Cc2coc3ccccc3c2=O)C(=O)N1	u	-77	n	n	x
CC(C)c1ccc(N2C(=O)NC(=O)/C(=C/C=C/c3ccco3)C2=O)cc1	u	-66	n	n	n
CCSc1nnc(NC(=O)c2cccn(Cc3ccc(Cl)cc3)c2=O)s1	n	x	n	x	n
C[C@H]1[C@@H]2Cc3ccc(O)cc3[C@@]1(C)CCN2C	x	x	n	x	x
CCOC(=O)CSCCOc1ccc(C=C2C(=O)NC(=O)NC2=O)cc1OC	n	u	n	n	n
CCN(CC)C(=O)c1ccc2c(c1)C1C(Cl)C(Sc3ccccc3[N+](=O)[O-])CC1C(C(=O)O)N2 (stereo not drawn)	u	-59	n	n	n
CCN(CC)C(=O)c1ccc2c(c1)C1C=CCC1C(C(=O)O)N2 (stereo not drawn)	u	u	n	u	18µM
COc1cc2c3c(c1OC)Oc1ccc(cc1)C[C@H]1c4c(cc(OC)c(OC)c4Oc4ccc(cc4)C[C@@H]3N(C)CC2)CCN1C	n	-92	n	n	n
COc1cc(/C=C2\C(=O)NC(=O)N(CCc3ccc(F)cc3)C2=O)ccc1O	u	-78	-53	n	n
O=C1NC(=O)C(=C/C=C/c2coc3ccc(Br)cc3c2=O)C(=O)N1	x	x	x	n	x
O=C1NC(=S)SC1=Cc1ccc(N(CCCl)CCCl)cc1	u	-72	n	x	n

High-throughput results deposited in PubChem by National Center for Advancing Translational Sciences (NCATS).
